The panel holds about 83,000 compounds, 20% with a hit somewhere; the sample as a whole holds those more often.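 Compound tested at a single concentration for 48 hours in 96-well plates; a percent growth value below 10 was scored as active.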 Unmarked numbers belong to inactive results. Activity calls are given as the source filed them.
What was measured:
Test in all cases: NCI-60 one-dose screen, 48 h (100 = growth as untreated, 0 = no growth, -100 = all killed)
Conditions in all cases: 10 µM unless noted
[1] = tested on: SK-MEL-2 melanoma
[2] = tested on: EKVX NSCLC
[3] = tested on: SN12C renal
[4] = tested on: UO-31 renal
[5] = tested on: TK-10 renal
[6] = tested on: ACHN renal
[7] = tested on: CAKI-1 renal
[8] = tested on: A498 renal
[9] = tested on: CCRF-CEM leukemia
[10] = tested on: MOLT-4 leukemia
[11] = tested on: RPMI-8226 leukemia
[12] = tested on: OVCAR-5 ovarian
[13] = tested on: OVCAR-4 ovarian
[14] = tested on: SK-OV-3 ovarian
[15] = tested on: IGROV1 ovarian
[16] = tested on: OVCAR-3 ovarian
[17] = tested on: HS 578T breast
[18] = tested on: NCI/ADR-RES ovarian
[19] = tested on: OVCAR-8 ovarian

Cc1cc(=O)oc2cc(OC(=O)CN3CCN(C)CC3)ccc12
growth [1]: 106%
growth [2]: 92.5%
growth [3]: 96.6%
growth [4]: 92.8%
growth [5]: 109%
growth [6]: 103%
growth [7]: 85.8%
growth [8]: 97.2%
growth [9]: 98.7%
growth [10]: 101%
growth [11]: 103%
growth [12]: 101%
growth [13]: 96.6%
growth [14]: 107%
growth [15]: 115%
growth [16]: 105%
growth [17]: 97.9%
growth [18]: 105%

CC(=O)CC(c1ccccc1)c1c(C)[nH]c2ccccc12 (centres undefined)
growth [1]: 105%
growth [2]: 85.9%
growth [3]: 94%
growth [4]: 72.6%
growth [5]: 117%
growth [6]: 92.8%
growth [7]: 77.8%
growth [8]: 88.1%
growth [9]: 101%
growth [10]: 95%
growth [11]: 94.4%
growth [19]: 97.4%
growth [13]: 100%
growth [14]: 104%
growth [15]: 91.5%
growth [16]: 95.9%
growth [17]: 84.6%
growth [18]: 93.6%

N/C(=N\c1nc2ccccc2s1)NC(=O)Nc1cccc2ccccc12
growth [1]: 38.7%
growth [2]: 40.2%
growth [3]: 44%
growth [4]: 53.4%
growth [5]: 55%
growth [6]: 42.1%
growth [7]: 29.5%
growth [8]: -10.8% (active)
growth [9]: 12.2%
growth [10]: 19.9%
growth [11]: 13.8%
growth [19]: 32.9%
growth [12]: 41.1%
growth [13]: 60.8%
growth [14]: 40.4%
growth [16]: -14.2% (active)
growth [17]: 16.6%
growth [18]: -7.24% (active)

N#Cc1c(-c2ccc(Cl)cc2)nc2c(c(-c3ccccc3)nn2-c2ccccc2)c1-c1ccc(O)cc1
growth [1]: 74.5%
growth [2]: 67.8%
growth [3]: -18.4% (active)
growth [4]: 30.5%
growth [5]: 17.2%
growth [6]: 56%
growth [7]: 40.2%
growth [8]: 79.3%
growth [9]: 27%
growth [10]: 24.3%
growth [11]: 17.9%
growth [12]: 84%
growth [13]: 64.7%
growth [14]: 96.9%
growth [15]: 69.8%
growth [16]: 48.3%
growth [17]: 26.5%
growth [18]: 57.9%

COc1ccc(-c2cnc3ccccc3n2)cc1
growth [1]: 112%
growth [2]: 88.2%
growth [3]: 93.7%
growth [4]: 81.9%
growth [5]: 91.3%
growth [6]: 97.9%
growth [7]: 84.4%
growth [8]: 95%
growth [9]: 97.4%
growth [10]: 103%
growth [11]: 97.2%
growth [19]: 99.7%
growth [12]: 92.6%
growth [13]: 94.2%
growth [14]: 98.5%
growth [15]: 94.9%
growth [17]: 89.4%
growth [18]: 102%

CSc1nc2ccc(C)cc2cc1/C=N/O
growth [1]: 74.7%
growth [2]: 67.8%
growth [3]: 91.9%
growth [4]: 66.4%
growth [5]: 101%
growth [6]: 82.8%
growth [7]: 80.4%
growth [8]: 85.2%
growth [9]: 105%
growth [10]: 83%
growth [11]: 106%
growth [19]: 84.6%
growth [12]: 81.6%
growth [13]: 91%
growth [14]: 86%
growth [16]: 106%
growth [17]: 75%
growth [18]: 98.1%

N#Cc1ccc(NC(=O)c2sc3nc4c(cc3c2N)C(=O)CCC4)cc1
growth [1]: 83%
growth [2]: 93.6%
growth [3]: 98.3%
growth [4]: 104%
growth [5]: 65.9%
growth [6]: 108%
growth [7]: 93.3%
growth [8]: 79.6%
growth [9]: 99.8%
growth [10]: 115%
growth [11]: 95.7%
growth [12]: 89.2%
growth [13]: 106%
growth [14]: 106%
growth [15]: 113%
growth [16]: 114%
growth [17]: 111%
growth [18]: 106%

CCCCN(C)N=Nc1ccc(C(N)=O)cc1
growth [1]: 107%
growth [2]: 96.2%
growth [3]: 96.7%
growth [4]: 57.1%
growth [5]: 111%
growth [6]: 107%
growth [7]: 59%
growth [8]: 89.7%
growth [9]: 110%
growth [10]: 87.7%
growth [11]: 114%
growth [19]: 107%
growth [12]: 99.2%
growth [13]: 107%
growth [14]: 121%
growth [16]: 103%
growth [17]: 101%
growth [18]: 106%

Reference: PubChem BioAssay (NCI)
